The full list was thinned out, with hits kept by preference.
TbREL1 inh: TbREL1 inhibition, primary screen; TbREL1 RNA ligation, FRET fluorescence; inhibition, % at 9.66 µM; AID 1117264; 89,000 tested, 0.49% active;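 active = inhibition above the mean inhibition across all screened compounds plus 3 SD, cut at about 11% in these data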;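 note: 0% = plate median of test wells and 100% = NSC42067 control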
Target sequence (P86926 whole entry, looked up): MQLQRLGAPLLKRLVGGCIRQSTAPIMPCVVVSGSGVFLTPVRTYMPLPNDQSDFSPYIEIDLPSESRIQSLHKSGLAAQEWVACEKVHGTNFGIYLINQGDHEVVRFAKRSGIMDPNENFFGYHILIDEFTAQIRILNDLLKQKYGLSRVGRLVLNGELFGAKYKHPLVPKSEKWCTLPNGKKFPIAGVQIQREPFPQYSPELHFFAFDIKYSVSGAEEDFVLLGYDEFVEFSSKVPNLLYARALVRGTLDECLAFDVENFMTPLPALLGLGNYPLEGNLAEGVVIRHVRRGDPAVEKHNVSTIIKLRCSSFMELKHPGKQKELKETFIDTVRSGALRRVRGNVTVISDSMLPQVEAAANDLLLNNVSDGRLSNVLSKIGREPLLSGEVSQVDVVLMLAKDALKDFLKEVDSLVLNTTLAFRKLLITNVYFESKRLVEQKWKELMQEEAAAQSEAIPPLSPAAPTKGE
Numbers without * were called inactive.

SMILES | TbREL1 inh
O=C(Nc1ccc(F)cc1)OCCN1CCN(Cc2ccccc2)CCC1=O | -3
CC(C)C[C@@H]1CN=C(N)N1C[C@@H]1CCCN1C[C@@H](C(C)C)N1C[C@@H](Cc2ccccc2)N(CCCC2CCCC2)C1=N | 13*
COc1ccc(/C=N/NC(=O)c2cccnc2)cc1 | 1
Nc1nc(Nc2cccc(Cl)c2)nc(NCc2ccco2)c1[N+](=O)[O-] | 11*
OCCNCCOCCOc1ccccc1-c1ccccc1 | 3
COc1ccc(C2C(C(=O)N3CCN(c4ccccc4C)CC3)CC(=O)N2c2ccc(OC)cc2)cc1 (stereo unspecified) | 1
Cn1cccc1C(=O)N1CCN(S(=O)(=O)c2ccc(Br)s2)CC1 | -3
CCn1c2ccccc2c2cc(C=NNC(=O)c3cc(-c4ccc(OC)cc4)n[nH]3)ccc21 | 3
COc1cc(N=c2ssnc2Cl)c(OC)cc1Cl | 2
Oc1cccc(C=NCc2ccccc2)c1O | 12*
Cc1cccc(NC(=O)C2CCN(c3nnc(-n4cccc4)s3)CC2)c1C | -4
O=C1NC[C@@H](Cc2ccc(O)cc2)N(CCc2cccc3ccccc23)C1=O | -3
Cc1ccccc1NC(=S)N(CCN(C)C)C(C)c1cccnc1 (stereo unspecified) | -6
Cc1ccc(S(=O)(=O)N2CCN(CC(=O)NC(C)c3ccccc3)CC2)cc1 (stereo unspecified) | 2
COC(=O)C1=C(C)N(C)C(=NCc2ccccc2)NC1c1ccccc1C(F)(F)F (stereo unspecified) | 9
Cc1c(NC(=O)CN2CC(C)OC(C)C2)c(=O)n(-c2ccccc2)n1C (stereo unspecified) | 13*
Clc1ccc(-c2cc(-c3nnc4sc(Cc5cccs5)nn34)[nH]n2)cc1 | 1
O=S(=O)(c1ccc(Br)s1)N1CCC(c2nc3ccccc3o2)CC1 | 4
O=C(Nc1ccccc1C(F)(F)F)O[C@@H]1CC[C@@]23CCCN2C(=O)CCC[C@H]3C1 | 3
CC(=O)N1CCc2cc(S(=O)(=O)NCCC(=O)N(C)Cc3ccccc3F)ccc21 | 1
COc1cccc(C=NNC(=O)CSc2nc3ccccc3[nH]2)c1O | -6
Clc1cccc(CSc2ncnc3sc4c(c23)CCCC4)c1 | 3
N#Cc1c(Cl)c(Cl)c2nnc(-c3ccc(Br)cc3)n2c1Cl | 16*
Cc1ccc(C)c(NC(=O)CN(C)C(=O)c2ccc(Cl)nc2)c1 | 11*
O=C(NCCc1ccc(F)cc1)c1ccc(Sc2ccccc2Cl)c([N+](=O)[O-])c1 | 8
SMILES | TbREL1 inh
COC(=O)[C@]12C[C@H](CC(=O)NCCCN3CCCC3=O)C(=O)N(Cc3ccc4c(c3)OCO4)C1=C[C@H](C(C)C)O[C@@H]2C1CC1 | -3
O=C(c1ccccc1-c1nc(-c2ccc(F)cc2)no1)N1CCCC1 | -1
CS(=O)(=O)N1CCN(S(=O)(=O)c2ccccc2[N+](=O)[O-])CC1 | 2
C#CCOCCOCCOCCNc1nc(N2CCN(C(=O)[C@H]([C@@H](C)CC)n3cc(CCCCN)nn3)CC2)nc(N2CCN(C(=O)[C@H](Cc3ccc(O)cc3)n3cc(CCO)nn3)CC2)n1 | 2
COc1cc(OC)c(-c2c3cc(O)c(=O)cc-3oc3cc(O)c(O)cc23)cc1OC | 20*
CN(C)c1ncc(C2=C(Cl)C(=O)C(N3CCCC3)=C(Cl)C2=O)s1 | 69*
CCCCN(C)C(=O)CSc1nnc(-c2cc(OC)c(OC)c(OC)c2)o1 | -3
CN(C)CCCN(C(=O)c1ccc2c(c1)CCCC2)c1nc2cc3c(cc2s1)OCO3 | 7
CCCCCCCCN1C(=O)[C@@H](CC(=O)N2CCC(c3ccccc3)CC2)C[C@@]2(C(=O)OC)C1=C[C@H](COCc1ccccc1)O[C@@H]2C | -4
C=CCNC(=O)C1CCN(c2cncnc2)CC1 | -1
COc1ccc(NC(=O)CCCNS(=O)(=O)c2ccc3[nH]c(=O)oc3c2)cc1OC | 2
Cc1cccc(NC(=O)NN(C(=O)c2ccccc2Cl)C(C)(C)C)c1 | -2
CCCCOCCCNC(=O)C[C@@H]1C(=O)N(CCc2ccc(Cl)cc2)C2=CCCCC[C@]21C(=O)OC | -3
COc1ccc(Cl)cc1S(=O)(=O)N1CCCC(C(=O)NCc2ccccn2)C1 (stereo unspecified) | -2
C#CCOCCOCCOCCNc1nc(N2CCN(C(=O)[C@H]([C@@H](C)O)n3cc(CCCCN)nn3)CC2)nc(N2CCN(C(=O)[C@H]([C@@H](C)CC)n3cc(CCCN=C(N)N)nn3)CC2)n1 | 12*
CN=C1S/C(=C/c2cc(C)n(-c3ccc(Cl)cc3F)c2C)C(=O)N1C | -8
Nc1cccc(-c2nc3ccc(N)cc3s2)c1 | -1
C=CCc1cccc(CNc2ccc(Br)cc2)c1O | -3
Nc1ccc2nc(-c3ccccn3)[nH]c2c1 | 0
O=C(Nc1ccc2c(c1)OCO2)NC1CCN(S(=O)(=O)c2ccc(F)cc2)CC1 | 1
CCOc1ccc(C(=O)Cc2ccc3oc(C(=O)O)cc3c2)c(O)c1 | -2
O=C(c1ccc(F)cc1Cl)N(Cc1ccccn1)CC1CCCO1 (stereo unspecified) | 0
C=CCN=C1NC(c2ccc(C(F)(F)F)cc2)C(C(=O)OC)=C(C)N1Cc1ccccc1C(F)(F)F (stereo unspecified) | 10
Oc1ccc(C[C@@H]2CNCCN2CCc2cccc3ccccc23)cc1 | 3
CN(Cc1ccccc1)S(=O)(=O)c1cccc(C(=O)OCc2ccccc2Cl)c1 | 2
Cc1nc(C)n(CC(O)COc2ccc3ccccc3c2)n1 (stereo unspecified) | -3
CCC(=O)NC1=C(NC(C)c2ccccc2)C(=O)c2ccccc2C1=O (stereo unspecified) | 0

High-throughput results deposited in PubChem BioAssay by The Scripps Research Institute Molecular Screening Center.
